Consider seven molecules from PubChem BioAssay.

Test [1] can be described thus: P. berghei load reduction in hepatocytes – cell-based, HepG2, luciferase luminescence, HepG2 viability, primary screen (AID 624349; in the data active means parasite load remaining mostly below about 12%, no sharp cut-off; inactive means mostly above about 10%;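 further: 100% = mean of DMSO negative control wells on the same plate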). The note with it: P. berghei liver stage in HepG2, luciferase luminescence, concentration not given here; parasite load remaining: stronger effect = lower value; viability: measured here: HepG2 viability without parasites.
A short description of test [2]: viability loss in pontine glioma line – cell-based, SU-DIPG-IV, MIPE4.0, CellTiter-Glo, qHTS, dose response (AID 1347063; cut-off not given, nearly all actives have AC50 up to about 30 µM;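 further: compound exposure lasted 48 hours before the viability readout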). The note with it: CellTiter-Glo ATP luminescence.
A short description of test [3]: growth inhibition, single agents and combos, CRL2098, cell-based, BGB or cisplatin IC20 combos, synergistic combos for chromothripsis tumors (AID 1671454).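 Further: cells exposed for 96 h before readout; 0% = vehicle DMSO and 100% = killing by high DMSO.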 The settings on record: CRL2098 osteosarcoma cells, drug combinations, stronger effect = higher value.
The nature of test [4]: growth inhibition, single agents and combos, HD-MB03, cell-based, BGB or cisplatin IC20 combos, synergistic combos for chromothripsis tumors (AID 1671455; in the data active means inhibition above about 83%;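 further: 0% = vehicle DMSO and 100% = high DMSO as cytotoxic control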). The settings on record: HD-MB03 medulloblastoma cells, stronger effect = higher value.
Test [5] in a line: growth inhibition, single agents and combos, UWB1.289, cell-based, BGB or cisplatin combos, synergistic combos for chromothripsis tumors (AID 1671456).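 Further: cells exposed to compound for four days; 0% = vehicle DMSO and 100% = killing by high DMSO.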 The settings on record: UWB1.289 ovarian carcinoma cells, stronger effect = higher value.
A short description of test [6]: growth inhibition, single agents and combos, LFS_MB_2R, cell-based, cisplatin combos, synergistic combos for chromothripsis tumors (AID 1671457).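 Further: cells exposed to compound for four days before readout.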 The settings on record: LFS_MB_2R medulloblastoma cells, stronger effect = higher value.
Test [7] can be described thus: UWB1.289_BRCA1 ovarian cancer growth, cell-based, BGB or cisplatin combinations (AID 1671459). The settings on record: UWB1.289 BRCA1 ovarian carcinoma, drug combinations, stronger effect = higher value.
A short description of test [8]: drug combination toxicity in non-malignant astrocytes – cell-based, BGB or cisplatin IC20 combos, cytotoxicity control for chromothriptic childhood tumor combination screen (AID 1671460).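 Further: cells exposed to compounds for 96 hours before viability readout; 0% = vehicle and 100% = killing control.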 The settings on record: Human astrocytes, viability inhibition, drug combinations, at 0.5 µM, stronger effect = higher value.
Test [9] is described as follows: viability loss in pontine glioma line – cell-based, SU-DIPG-XIII, MIPE5.0, CellTiter-Glo, qHTS, dose response (AID 1347064; cut-off not given, nearly all actives have AC50 up to about 23 µM). The note with it: CellTiter-Glo ATP luminescence.
Test [10] relates to Neuropilin-2 / VEGF-C interaction (human). Put plainly: small molecules blocking Neuropilin-2/VEGF-C interaction – biochemical, microplate binding format, z-score (AID 743281; call rule not given here). The note with it: microplate NRP2/VEGF-C binding assay; stronger effect = lower value.
Test [11] concerns Aerobactin synthetase IucA (Klebsiella pneumoniae). Nature of the test: inhibition of K. pneumoniae IucA enzyme – biochemical, Tocris library, absorbance (AID 1345561; call rule not given here;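 further: 100% = enzyme without compound and 0% = no enzyme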). The settings on record: purified IucA enzyme assay, absorbance (OD) read-out; stronger effect = lower value;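 tested at 8 µM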.
The nature of test [12]: chitosan synthesis blockers in C. neoformans – flow cytometry, Cibacron Brilliant Red staining (AID 1347148; call rule not given here;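 further: compound exposure lasted three days at 37 degrees C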). The settings on record: Cryptococcus neoformans chitosan, stronger effect = lower value; at 99.1 µM unless noted.
Test [13] addresses ATP-dependent translocase ABCB1 (Homo sapiens) (UniProt P08183). Put plainly: P-glycoprotein substrate transport blockade – cell-based (AID 377; in the data active means fluorescence slope change above about 50%). The note with it: MDR1-expressing cells, fluorescent substrate accumulation slope; stronger effect = higher value; concentration not given here.
[14] abbreviates: measured here: combination with BGB at IC20, at 0.5 µM.
[15] abbreviates: measured here: combination with cisplatin at IC20, at 0.5 µM.
The mark [16] stands for this setting: measured here: combo with BGB at IC20, at 0.5 µM.
The mark [17] stands for this setting: measured here: combo with cisplatin at IC20, at 0.5 µM.
Where [18] appears, read: measured here: inhibition with BGB combination, at 0.05 µM.
The mark [19] stands for this setting: measured here: inhibition with cisplatin combination, at 0.05 µM.
[20] abbreviates: measured here: combination with cisplatin, at 0.5 µM.
Setting [21] is: measured here: combination with cisplatin, at 5 µM.
[22] abbreviates: BGB combination, concentration series, at 5 µM.
Where [23] appears, read: cisplatin combination, concentration series, at 5 µM.
[24] abbreviates: measured here: combo with BGB IC20.
Setting [25] is: measured here: combo with cisplatin IC20.

Where “and” joins values, the source holds several entries; their conditions need not be identical. Equal entries are not always repeated. Results filed as inconclusive are left out. Calls of active or inactive are those of the source. Unless noted, no stated cut-off is given here; in the data, active means inhibition above about 80%; inactive means the rest.

Chain of ATP-dependent translocase ABCB1 (Homo sapiens) (P08183 whole entry, looked up): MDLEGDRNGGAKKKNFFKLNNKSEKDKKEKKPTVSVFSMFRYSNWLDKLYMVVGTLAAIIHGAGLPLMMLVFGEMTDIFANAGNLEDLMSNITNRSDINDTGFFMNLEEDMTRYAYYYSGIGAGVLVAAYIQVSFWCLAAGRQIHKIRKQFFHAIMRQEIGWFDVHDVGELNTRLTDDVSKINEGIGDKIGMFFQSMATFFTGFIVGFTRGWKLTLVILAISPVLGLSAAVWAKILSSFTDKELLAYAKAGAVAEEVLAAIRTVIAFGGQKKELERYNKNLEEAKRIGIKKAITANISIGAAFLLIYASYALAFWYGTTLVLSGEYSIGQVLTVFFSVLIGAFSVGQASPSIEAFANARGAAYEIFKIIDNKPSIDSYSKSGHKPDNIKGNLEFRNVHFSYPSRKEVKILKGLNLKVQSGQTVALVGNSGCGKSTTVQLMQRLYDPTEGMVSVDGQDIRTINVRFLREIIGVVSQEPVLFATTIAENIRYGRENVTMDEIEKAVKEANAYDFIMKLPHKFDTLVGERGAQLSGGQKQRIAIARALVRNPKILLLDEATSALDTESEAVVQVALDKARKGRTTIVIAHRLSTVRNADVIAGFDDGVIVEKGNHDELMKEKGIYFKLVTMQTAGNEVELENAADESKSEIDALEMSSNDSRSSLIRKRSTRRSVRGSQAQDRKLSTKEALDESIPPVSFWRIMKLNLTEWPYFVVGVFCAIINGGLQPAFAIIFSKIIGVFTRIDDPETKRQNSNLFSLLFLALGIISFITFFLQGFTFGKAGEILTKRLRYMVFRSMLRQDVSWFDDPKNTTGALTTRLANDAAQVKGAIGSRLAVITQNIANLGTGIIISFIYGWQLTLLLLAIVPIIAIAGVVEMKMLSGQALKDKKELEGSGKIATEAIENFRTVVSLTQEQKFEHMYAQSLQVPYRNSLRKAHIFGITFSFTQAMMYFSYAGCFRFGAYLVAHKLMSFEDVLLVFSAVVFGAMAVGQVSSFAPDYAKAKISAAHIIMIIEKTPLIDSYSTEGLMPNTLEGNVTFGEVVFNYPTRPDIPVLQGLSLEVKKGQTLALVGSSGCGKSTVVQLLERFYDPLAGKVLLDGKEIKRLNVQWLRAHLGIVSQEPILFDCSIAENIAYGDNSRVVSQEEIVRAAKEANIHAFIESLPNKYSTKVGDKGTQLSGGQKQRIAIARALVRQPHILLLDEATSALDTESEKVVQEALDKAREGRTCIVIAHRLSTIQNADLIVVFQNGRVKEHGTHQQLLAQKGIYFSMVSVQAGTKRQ

Usually viability stands for a read-out of living cells in per cent, often relative to untreated cells. Broadly, the inhibition is the change of the read-out against control, counted positive when it falls. Regarding `S=c1nc[nH]c2nc[nH]c12`, the parasite load remaining in test [1] was 27.1% (inactive) and 38.1% (inactive) and 20.6% (inactive). The viability in [1] is 73.4% and 55.1% and 57.4%. The molecule was classed as inactive in test [2]. Moreover, the inhibition was -2.69% (inactive) and -57.6% (inactive) and -53.9% (inactive) in test [3] (at 0.5 µM); -5.16% and -41% and -65.5% in test [3] (setting [14]); -32% and -63.9% and -65.9% in test [3] (setting [15]); -4.55% (inactive) and -3.29% (inactive) and -17.6% (inactive) in [4] (at 0.5 µM); -4.3% and -15.6% and -16.3% in test [4] (setting [16]); -5.54% and 2.44% and -26.8% in test [4] (setting [17]). The inhibition in test [5] (at 0.5 µM) is 57.7% (inactive) and 56.2% (inactive) and 56.1% (inactive); in test [5] (setting [18]) it was -14.8% and -13.6% and -15.6%; in test [5] (setting [19]), -7.08% and -3.38% and -9.93%; in test [6] (at 0.5 µM) it was -7.19% (inactive) and -1.38% (inactive) and -2.98% (inactive); in [6] (setting [20]) it was -15.5% and -27.1% and 4.18%; in test [6] (setting [21]), -9.32% and -12.4% and -4.44%. Further, the inhibition is 95.7% and 91.5% and 93.1% in test [7] (setting [22]); 63.6% (inactive) and 53.4% (inactive) and 47.8% (inactive) in [7] (at 0.5 µM); 100% and 93.5% and 94.9% in test [7] (setting [23]); 13.8% (inactive) and -4.07% (inactive) and -10.8% (inactive) in test [8]; 14.2% and -8.32% and -0.26% in test [8] (setting [24]); 3.43% and 3.12% and -27.4% in [8] (setting [25]).
For `CCc1cc(C(N)=S)ccn1`, the call in [2] was inactive.
Regarding `NCCc1ccc(O)c(O)c1`, in test [1], the parasite load remaining is 36.4% (inactive) and 34.7% (inactive) and 21% (inactive); the viability was 120% and 74.1% and 206%. Also, in [2], the outcome was inactive.
`CC(C)Cc1ccc(C(C)C(=O)O)cc1` (stereo unspecified): the result in [2] and in [9] was inactive.
One may read the remaining activity as the signal under treatment as a percentage of the control signal. `COCCOC(=O)C1=C(C)NC(C)=C(C(=O)OC(C)C)C1c1cccc([N+](=O)[O-])c1` (stereo unspecified): in test [10], the z-score is -0.18 (inactive). In addition, the remaining activity in test [11] is 102% (inactive). Besides, the fold fluorescence in test [12] was 6.04 [at 119.5 µM] (inactive).
As for `COc1c(N2CCNC(C)C2)c(F)cc2c(=O)c(C(=O)O)cn(C3CC3)c12` (stereo unspecified), in test [2], the outcome was inactive. The inhibition in [3] (at 0.5 µM) was -43.6% (inactive) and -34.5% (inactive); in test [3] (setting [14]) it was -42.5% and -87.3%; in [3] (setting [15]), -71.8% and 0.194%; in test [4] (at 0.5 µM) it was -13.9% (inactive) and 3.18% (inactive); in test [4] (setting [16]), -14.1% and 5.19%; in test [4] (setting [17]), -19.6% and 0.97%. Moreover, the inhibition in test [5] (at 0.5 µM) was -2.27% (inactive) and 6.63% (inactive); in test [5] (setting [18]), -7.46% and -0.326%; in [5] (setting [19]), -30.7% and -0.886%; in test [6] (at 0.5 µM) it was -11.1% (inactive) and 6.57% (inactive); in test [6] (setting [20]), -12.5% and 9.12%; in test [6] (setting [21]) it was -5.47% and -26.4%. For the same molecule, the inhibition in test [7] (setting [22]) was -10.3% and 3.45%; in test [7] (at 0.5 µM), -4.22% (inactive) and 5.59% (inactive); in test [7] (setting [23]) it was -1.48% and 7.21%; in test [8] it was -3.01% (inactive) and 1.57% (inactive); in test [8] (setting [24]), -5.37% and 4.53%; in test [8] (setting [25]), -9.08% and 0.874%.
`CS(=O)(=O)OCCCCOS(C)(=O)=O`: the fluorescence slope change in test [13] is 13.3% (inactive). In addition, in test [1], the parasite load remaining is 46.8% (inactive) and 102% (inactive) and 58% (inactive). In addition, the viability in test [1] was 95.5% and 78.8% and 98.1%. For the same molecule, in [2], the outcome was inactive. Also, the inhibition is -52.1% (inactive) and -4.61% (inactive) in [3] (at 0.5 µM); -29.9% and -15.7% in [3] (setting [14]); -107% and 11.7% in test [3] (setting [15]); -10.8% (inactive) and -1.12% (inactive) in test [4] (at 0.5 µM); -20.4% and -4.59% in test [4] (setting [16]); -6.85% and 1.19% in test [4] (setting [17]). In addition, the inhibition in test [5] (at 0.5 µM) is 4.55% (inactive) and 10.4% (inactive); in [5] (setting [18]) it was -3.6% and 0.829%; in test [5] (setting [19]), 24.9% and -0.011%; in test [6] (at 0.5 µM) it was -13.8% (inactive) and 9.5% (inactive); in test [6] (setting [20]), -18.7% and -5.75%; in [6] (setting [21]), -4.43% and 9.74%. Besides, the inhibition in test [7] (setting [22]) is 12% and 6.21%; in test [7] (at 0.5 µM), 5.87% (inactive) and 9.31% (inactive); in test [7] (setting [23]) it was -4.07% and 9.32%; in test [8], 7.45% (inactive) and 3.61% (inactive); in [8] (setting [24]), 2.2% and 2.78%; in test [8] (setting [25]), 9.68% and 12.3%.
